Assay results as given in PubChem BioAssay AID1159580 (chemical genetic matrix, 2015).
Several values for one entry are separate records, joined by “and”; a condition that tells them apart may be missing. Equal values may be shown once. Screen size: about 5,500 compounds; about 2,000 (36%) were called active. Another 18% or so got no clear call; they are omitted. Cut-off read from the data, not from the text of the source: active = normalized growth mostly below about 0.91 (no sharp cut-off); inconclusive = no clear call, values can overlap the other calls; inactive = mostly above about 0.92. The list shows a part of the results.

Experiment: chemical genetic growth profiling, strain panel (AID 1159580);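 note: tested at 20 µM; growth read once vehicle control cultures reached saturation at 30 °C; 1 = growth at the plate median or of vehicle wells; lower values mean less growth of the strain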
Conditions: S. cerevisiae deletion strains, growth OD
[1] = locus YAL013W, strain DEP1, hits give low values
[2] = locus YGR078C, strain PAC10, hits give low values
[3] = locus YJR075W, strain HOC1, hits give low values
[4] = locus YMR307W, strain GAS1, hits give low values
[5] = locus YPL055C, strain LGE1, hits give low values
[6] = locus YPL241C, strain CIN2, hits give low values
[7] = locus YAL040C, strain CLN3, hits give low values
[8] = locus YDR363W, strain ESC2, hits give low values
[9] = locus YER002W, strain NOP16, hits give low values
[10] = locus YNL153C, strain GIM3, hits give low values
[11] = locus YNL175C, strain NOP13, hits give low values
[12] = locus YNL197C, strain WHI3, hits give low values
[13] = locus YNL224C, strain SQS1, hits give low values
[14] = locus YOR083W, strain WHI5 (second series), hits give low values

Measured: normalized growth

CC1(C)O[C@@H]2CC3C4C[C@H](F)C5=CC(=O)C=C[C@]5(C)[C@@]4(F)[C@@H](O)C[C@]3(C)[C@]2(C(=O)CO)O1 (stereo not given in full)
inactive: [1] 1 | locus YAL021C, strain ccr4, hits give low values 1.01 | locus YAL026C, strain drs2, hits give low values 1 | locus YAL030W, strain snc1, hits give low values 1.01 | locus YBL061C, strain skt5, hits give low values 1.01 | locus YBR009C, strain hhf1, hits give low values 1.01 | locus YBR021W, strain FUR4, hits give low values 0.995 | locus YBR023C, strain chs3, hits give low values 1.03 | locus YBR171W, strain sec66, hits give low values 1.02 | locus YBR229C, strain ROT2, hits give low values 0.999 | locus YBR231C, strain swc5, hits give low values 1.01 | locus YBR279W, strain paf1, hits give low values 1.05 | locus YCL011C, strain gbp2, hits give low values 1.03 | locus YCL016C, strain dcc1, hits give low values 1.02 | locus YCL029C, strain bik1, hits give low values 1.01 | locus YCL061C, strain MRC1, hits give low values 1.03 | locus YCL069W, strain vba3, hits give low values 1.02 | locus YCR088W, strain abp1, hits give low values 1.01 | locus YDL005C, strain med2, hits give low values 1.02 | locus YDL035C, strain GPR1, hits give low values 0.982 | locus YDL040C, strain nat1, hits give low values 1.01 | locus YDL074C, strain BRE1, hits give low values 1 | locus YDL101C, strain DUN1, hits give low values 1.01 | locus YDL185W, strain tfp1, hits give low values 1.01 | locus YDL192W, strain arf1, hits give low values 1.01 | locus YDR001C, strain nth1, hits give low values 1.02 | locus YDR069C, strain doa4, hits give low values 1 | locus YDR101C, strain arx1, hits give low values 0.988 | locus YDR137W, strain rgp1, hits give low values 1.02 | locus YDR159W, strain sac3, hits give low values 0.973 | locus YDR162C, strain NBP2, hits give low values 0.993 | locus YDR195W, strain ref2 1.01 | locus YDR297W, strain sur2, hits give low values 1.01 | locus YDR318W, strain mcm21, hits give low values 1.02 | locus YDR334W, strain swr1, hits give low values 1.01 | locus YDR335W, strain msn5, hits give low values 1.02 | locus YDR388W, hits give low values 1.01 | locus YDR392W, strain spt3, hits give low values 0.975 | locus YDR502C, strain sam2, hits give low values 1.01 | locus YEL003W, strain gim4, hits give low values 1 | locus YEL037C, strain rad23, hits give low values 1.01 | locus YEL061C, strain CIN8 (second series), hits give low values 1.02 | locus YEL061C, strain CIN8, hits give low values 0.992 | locus YER015W, strain faa2, hits give low values 1.01 | locus YER016W, strain bim1, hits give low values 1.01 | locus YER110C, hits give low values 1.02 | locus YER111C, strain swi4, hits give low values 1.01 | locus YER155C, strain BEM2 (second series), hits give low values 1.02 | locus YER155C, strain BEM2, hits give low values 0.997 | locus YER167W, strain BCK2, hits give low values 1 | locus YFR010W, strain ubp6, hits give low values 1.01 | locus YGL078C, strain dbp3, hits give low values 1.02 | locus YGL086W, strain mad1, hits give low values 0.992 | locus YGL167C, strain pmr1, hits give low values 1.01 | locus YGL173C, strain kem1, hits give low values 1.01 | locus YGL227W, strain vid30, hits give low values 1.02 | locus YGL240W, strain doc1, hits give low values 0.997 | locus YGL248W, strain PDE1, hits give low values 1.01 | locus YGL253W, strain hxk2, hits give low values 1.01 | [2] 0.994 | locus YGR135W, strain pre9, hits give low values 1.07 | locus YGR252W, strain gcn5, hits give low values 1.07 | locus YHR013C, strain ard1, hits give low values 1.05 | locus YHR027C, strain rpn1, hits give low values 1.01 | locus YHR030C, strain SLT2, hits give low values 0.99 and 0.972 | locus YHR079C, strain IRE1 (second series), hits give low values 1.01 | locus YHR079C, strain IRE1, hits give low values 0.969 | locus YHR094C, strain hxt1, hits give low values 1.02 | locus YHR129C, strain ARP1, hits give low values 0.997 | locus YHR142W, strain chs7, hits give low values 1.03 | locus YHR200W, strain rpn10, hits give low values 1.02 | locus YIL066C, strain RNR3, hits give low values 0.993 | locus YIL073C, strain SPO22, hits give low values 1.02 | locus YIL125W, strain kgd1, hits give low values 1.01 | locus YIR030C, strain dcg1, hits give low values 1.02 | locus YJL092W, strain hpr5, hits give low values 1.02 | locus YJL095W, strain BCK1 (second series), hits give low values 1.02 | locus YJL095W, strain BCK1, hits give low values 1.01 and 0.978 | locus YJL115W, strain asf1, hits give low values 1.01 | locus YJL129C, strain trk1, hits give low values 1.02 | locus YJL134W, strain LCB3, hits give low values 1 | locus YJL154C, strain vps35, hits give low values 1.01 | locus YJL164C, strain tpk1, hits give low values 1.01 | locus YJL166W, strain qcr8, hits give low values 1.03 | locus YJL168C, strain set2, hits give low values 1.02 | locus YJL187C, strain SWE1 (second series), hits give low values 0.999 | locus YJL187C, strain SWE1, hits give low values 1.01 | locus YJR043C, strain POL32, hits give low values 0.988 | locus YJR066W, strain TOR1, hits give low values 0.952 | [3] 0.994 | locus YKL009W, strain mrt4, hits give low values 0.996 | locus YKL068W, hits give low values 1.01 | locus YKL085W, strain MDH1 (second series), hits give low values 1.01 | locus YKL085W, strain MDH1, hits give low values 1.01 | locus YKL160W, strain elf1, hits give low values 1.03 | locus YKL190W, strain CNB1, hits give low values 0.994 | locus YKR001C, strain vps1, hits give low values 1 | locus YKR026C, strain gcn3, hits give low values 1.01 | locus YKR091W, strain srl3, hits give low values 1.01 | locus YLL001W, strain dnm1, hits give low values 1.01 | locus YLL026W, hits give low values 1.01 | locus YLL041C, strain sdh2, hits give low values 1.01 | locus YLR027C, strain aat2, hits give low values 1.01 | locus YLR039C, strain RIC1, hits give low values 1.05 | locus YLR058C, strain SHM2, hits give low values 1.01 | locus YLR102C, strain apc9, hits give low values 1.02 | locus YLR113W, strain HOG1, hits give low values 0.994 | locus YLR221C, strain rsa3, hits give low values 1.02 | locus YLR258W, strain gsy2, hits give low values 1.01 | locus YLR262C, strain YPT6 (second series), hits give low values 1.04 | locus YLR262C, strain YPT6, hits give low values 0.968 | locus YLR268W, strain sec22, hits give low values 1.01 | locus YLR320W, strain mms22, hits give low values 1.04 | locus YLR330W, strain CHS5, hits give low values 1 | locus YLR342W, strain FKS1 (second series), hits give low values 1.01 | locus YLR342W, strain FKS1, hits give low values 1.02 | locus YLR357W, strain rsc2, hits give low values 1.01 | locus YLR370C, strain arc18, hits give low values 1.01 | locus YLR371W, strain rom2, hits give low values 1.01 | locus YLR384C, strain iki3, hits give low values 1.02 | locus YLR418C, strain cdc73, hits give low values 1.03 | locus YML016C, strain PPZ1, hits give low values 0.998 | locus YML032C, strain rad52, hits give low values 1.01 | locus YML120C, strain ndi1, hits give low values 1.03 | locus YML124C, strain tub3, hits give low values 1.01 | locus YMR058W, strain fet3, hits give low values 1.01 | locus YMR078C, strain ctf18, hits give low values 1.01 | locus YMR125W, strain sto1, hits give low values 1.03 | locus YMR129W, hits give low values 1.01 | locus YMR205C, strain PFK2, hits give low values 1.01 | locus YMR223W, strain ubp8, hits give low values 1.04 | locus YMR231W, strain pep5, hits give low values 1.01 | [4] 0.967 | locus YNL067W, strain RPL9B, hits give low values 0.993 | locus YNL071W, strain lat1, hits give low values 1.02 | locus YNL128W, strain TEP1, hits give low values 1.01 | locus YNL183C, strain NPR1, hits give low values 0.975 | locus YNL209W, strain ssb2, hits give low values 1.02 | locus YNL233W, strain BNI4, hits give low values 1 | locus YNL248C, strain rpa49, hits give low values 1.01 | locus YNL250W, strain rad50, hits give low values 1.05 | locus YNL271C, strain bni1, hits give low values 1.02 | locus YNL298W, strain CLA4, hits give low values 1.01 | locus YNL307C, strain MCK1, hits give low values 1.03 | locus YNL322C, strain KRE1 (second series), hits give low values 1.03 | locus YNR049C, strain mso1, hits give low values 1 | locus YNR052C, strain pop2, hits give low values 1.01 | locus YOL012C, strain htz1 0.765 | locus YOL147C, strain pex11, hits give low values 1.02 | locus YOR001W, strain rrp6, hits give low values 0.98 | locus YOR061W, strain CKA2, hits give low values 1.01 | locus YOR069W, strain VPS5, hits give low values 1 | locus YOR070C, strain gyp1, hits give low values 1.03 | locus YOR080W, strain dia2, hits give low values 1.02 | locus YOR083W, strain WHI5, hits give low values 1.04 | locus YOR106W, strain vam3, hits give low values 1.04 | locus YOR136W, strain idh2, hits give low values 1.01 | locus YOR144C, strain elg1, hits give low values 1.01 | locus YOR184W, strain ser1, hits give low values 1.02 | locus YOR231W, strain MKK1, hits give low values 0.986 | locus YOR265W, strain rbl2, hits give low values 1.01 | locus YOR270C, strain vph1, hits give low values 1.04 | locus YOR290C, strain snf2, hits give low values 0.985 | locus YOR316C, strain cot1, hits give low values 1.01 | locus YPL051W, strain arl3, hits give low values 1.01 | [5] 0.996 | locus YPL078C, strain atp4, hits give low values 1.02 | locus YPL106C, strain sse1, hits give low values 1.01 | locus YPL240C, strain hsp82, hits give low values 1.01 | [6] 1 | locus YPL256C, strain CLN2, hits give low values 0.987 | locus YPR119W, strain clb2, hits give low values 1.02 | locus YPR141C, strain kar3, hits give low values 1.01 | locus YPR163C, strain tif3, hits give low values 1.02 | locus YPR167C, strain met16, hits give low values 1.01 | strain wtn01, hits give low values 1.01

N=c1ccn2c(n1)OC1C(O)[C@@H](CO)O[C@H]12 (stereo not given in full)
inactive: [1] 0.99 | [7] 1 | [8] 0.986 | [9] 1.01 | [10] 1.02 | [11] 1 | [12] 1 | [13] 1.03 | locus YNL322C, strain KRE1, hits give low values 1 | [14] 1.03

CC(N)Cc1c[nH]c2ccc(OCc3cccs3)cc12 (stereo not given)
inactive: [1] 1 | [7] 1.02 | [8] 0.984 | [9] 1.02 | [2] 1.01 | [3] 1 | [4] 1.02 | [10] 1.02 | [11] 0.986 | [12] 1.01 | [13] 1.01 | [14] 0.981 | [5] 1 | [6] 1.01
